# Reference: PubChem BioAssay (NCATS)
# Inconclusive results are not listed. A call without a number means that no potency is given here. Calls of active or inactive are those of the source. Calls follow the shape of the dose curve; as a rule, active = well fitted curve in the direction sought with a large enough effect; inconclusive = small, poorly fitted or top-dose-only effect, or another doubt; inactive = no such curve, though single readings can be large; an effect the other way counts as inactive or inconclusive.
# What was measured:
# [1] = qHTS to identify inhibitors of the type 1 interferon - major histocompatibility complex class I in skeletal muscle: primary screen against the NCATS LOPAC collection (AID 1347405);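 also: lytic HiBiT luminescence reporting HLA-B protein level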; also: potency is read from the fitted curve at half-maximal effect
# Procedure, shortened: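 Immortalized human C25cl48 myoblasts with HiBiT knocked into endogenous HLA-B*08:01 were stimulated with 4.0 ng/ml IFN-beta and given compounds in a 7-point, 1:4.3 titration from 46 uM final; after 24 hrs, lytic HiBiT luminescence was read.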
# [2] = qHTS for inhibitors of adenylyl cyclases using a fission yeast platform: a pilot screen against the NCATS LOPAC library (AID 1347410)
# Procedure, shortened: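 S. pombe CHP2027 (AC9-GNAS-PDE4D2) carrying PKA-repressed fbp1-GFP, incubated 18 h at 30C in EMM with LOPAC compounds at up to 57 uM. GFP gain-of-signal read by laser scanning cytometry; DMSO negative control.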
# [3] = qHTS to identify inhibitors of the type 1 interferon - major histocompatibility complex class I in skeletal muscle: primary screen against the NCATS Pharmaceutical Collection (AID 1347407);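 also: luminescence of HiBiT knocked into endogenous HLA-B as interferon-induced MHC class I level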
# Procedure, shortened: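 Immortalized human myoblasts (C25cl48) with HiBiT knocked into endogenous HLA-B*08:01 were stimulated with 4.0 ng/ml IFN-beta and treated with compounds ([…] top 46 uM) for 24 hrs at 37 C. HiBiT lytic luminescence read.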
# [4] = molecular target: Protein phosphatase 1D (Homo sapiens) (UniProt O15297); test: RapidFire Mass Spectrometry qHTS Assay for Modulators of WT P53-Induced Phosphatase 1 (WIP1) (AID 1347424);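 also: amount of dephosphorylated VEPPL-S-QETFS peptide product formed by WIP1; series mostly up to about 63 µM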
# Chain of Protein phosphatase 1D (Homo sapiens) (O15297 whole entry, looked up): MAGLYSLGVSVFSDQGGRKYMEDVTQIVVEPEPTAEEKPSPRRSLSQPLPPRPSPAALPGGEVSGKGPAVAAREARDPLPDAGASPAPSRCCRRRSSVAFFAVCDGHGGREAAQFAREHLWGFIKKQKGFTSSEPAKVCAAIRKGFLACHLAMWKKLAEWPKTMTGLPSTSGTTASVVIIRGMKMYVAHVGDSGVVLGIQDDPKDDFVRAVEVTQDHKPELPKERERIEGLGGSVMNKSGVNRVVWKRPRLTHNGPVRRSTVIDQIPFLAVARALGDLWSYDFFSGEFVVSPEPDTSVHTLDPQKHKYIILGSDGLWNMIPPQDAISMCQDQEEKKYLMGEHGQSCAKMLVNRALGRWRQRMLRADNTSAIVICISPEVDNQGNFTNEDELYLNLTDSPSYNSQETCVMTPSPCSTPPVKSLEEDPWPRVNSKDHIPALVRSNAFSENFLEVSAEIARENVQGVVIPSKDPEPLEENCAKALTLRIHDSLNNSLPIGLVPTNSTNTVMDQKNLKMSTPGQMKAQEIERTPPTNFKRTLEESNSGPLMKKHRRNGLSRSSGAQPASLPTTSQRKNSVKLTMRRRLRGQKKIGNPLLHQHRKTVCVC
# Procedure, shortened: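 10 nM WIP1 preincubated with compounds 1 hr at room temperature in pH 7.5 Tris buffer with 30 mM MgCl2, 1 mM TCEP; 2 uM VEPPL-pS-QETFS phosphopeptide for 5 min, formic acid quench; dephosphorylated product quantified by RapidFire MS against labelled standard.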
# [5] = Validation qHTS assay for inhibitors of Activation Induced Cytidine Deaminase (AID): UDG Counterscreen signal (AID 1347427)
# Procedure, shortened: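 Counterscreen read of UDG activity (2 U/mL, 4/3x) in the FRET deamination format with AID (1 uM, 4/3x), DJC20/DJC23 substrates (250 nM, 4x), 4 h at room temperature. NaOH stop, fluorescence at 560 ex/665 em.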
# [6] = Viability qHTS for inhibitors of the SERCaMP assay screened against the NCATS CANVASS Library (AID 1347400); also: potency is read from the fitted curve at half-maximal effect; nearly all actives have a fitted effect of over 70% in size
# Procedure, shortened: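 SH-SY5Y-GLuc SERCaMP MJH297-derived cells (1000 cells/well) were pre-incubated 4 h at 37C, then exposed to compounds for 48 h. Viability was read as CellTiter-Glo luminescence; bortezomib served as positive control.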
# [7] = Redox Reaction Profiling qHTS: Assay Interference Panel against the NCATS CANVASS Library (AID 1347401)
# Procedure, shortened: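 Compounds in 11-point series incubated with 5 uM resazurin and 200 uM DTT in 50 mM HEPES pH 7.3, 50 mM NaCl. Resorufin fluorescence (Ex 525/Em 598) read before and after 15 min in the dark.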
# [8] = qHTS to identify inhibitors of the type 1 interferon - major histocompatibility complex class I in skeletal muscle: primary screen against the NCATS Mechanism Interrogation Plate v5.0 (MIPE) Libary (AID 1347411); also: nearly all actives have a fitted effect of over 65% in size
# Procedure, shortened: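 Immortalized human C25cl48 myoblasts with HiBit knocked into endogenous HLA-B*08:01 were stimulated with 4.0 ng/ml IFN-beta and exposed to compounds (11-point 1:3 titration, top 46 uM final) for 24 hrs at 37 C; HiBiT lytic luminescence measured.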
smiles,measurement,setting,value
CO[C@H]1O[C@@H]2O[C@]3(C)CC[C@@H]4[C@@H](C)CC[C@H]([C@H]1C)[C@]24OO3,Potency,[1],inactive
same,outcome,[2],inactive
Nc1nc2c(ncn2[C@@H]2O[C@H](CO)[C@@H](O)[C@@H]2O)c(=O)[nH]1,Potency,[1],inactive
same,outcome,[2],inactive
COc1ccc(/C=C2\COc3ccc(C)cc3C2=O)cc1O,Potency,[1],14.1 µM (active)
same,outcome,[2],inactive
C[N+]1(C)C2CC(OC(=O)[C@H](CO)c3ccccc3)CC1C1OC12 (some centres undefined),Potency,[1],inactive
same,outcome,[2],inactive
O=C(CCSCc1ccco1)NNC(=O)N1Cc2ccccc2Oc2ccc(Cl)cc21,Potency,[1],inactive
same,outcome,[2],inactive
O=C1NC(O)=NC1(c1ccccc1)c1ccccc1,Potency,[1],inactive
same,outcome,[2],inactive
CCC(CO)Nc1nc(NCc2ccccc2)c2ncn(C(C)C)c2n1 (centres undefined),Potency,[1],15.8 µM (active)
same,outcome,[2],inactive
O=C(Nc1ccc2[nH]ncc2c1)C1CCC1,Potency,[1],inactive
same,outcome,[2],inactive
O=C1NC(=O)c2c1c(-c1ccccc1)cc1[nH]c3ccc(O)cc3c21,Potency,[1],14.1 µM (active)
same,outcome,[2],inactive
CC(N)C(=O)OC(C)(C)Cc1ccc(Cl)cc1 (centres undefined),Potency,[1],inactive
same,Potency,[3],inactive
same,outcome,[2],inactive
same,Potency,[4],inactive
same,Potency,[5],inactive
CS(=O)(=O)c1ccc(-n2nc(C(F)(F)F)cc2-c2ccc(F)cc2)cc1,Potency,[1],inactive
same,outcome,[2],inactive
Nc1ccn([C@@H]2O[C@H](CO)[C@@H](O)[C@@H]2O)c(=O)n1,Potency,[1],inactive
N[C@H](CCCP(=O)(O)O)C(=O)O,Potency,[1],inactive
same,outcome,[2],inactive
COCCOc1cc2ncnc(Cl)c2cc1OCCOC,Potency,[1],inactive
same,outcome,[2],inactive
O=c1cc(-c2ccccc2)oc2c(O)c(O)ccc12,Potency,[6],34 µM (active)
same,outcome,[7],inactive
same,Potency,[1],inactive
same,outcome,[2],inactive
Nc1ccn([C@H]2O[C@H](CO)[C@@H](O)C2(F)F)c(=O)n1,Potency,[1],inactive
same,outcome,[2],inactive
O=C(Nc1ccncc1)c1cc([N+](=O)[O-])ccc1Cl,Potency,[1],15.8 µM (active)
same,outcome,[2],inactive
NS(=O)(=O)c1ccc(-n2nc(C(F)(F)F)cc2-c2ccc(Cl)cc2)cc1,Potency,[1],inactive
same,outcome,[2],inactive
COc1cc(SC)ccc1C(=O)N1CCC(Cc2ccccc2)CC1,Potency,[1],inactive
same,outcome,[2],inactive
same,Potency,[8],inactive
same,Potency,[5],inactive
CC(C)(C=O)Cc1cc(C(C)(C)C)c(O)c(C(C)(C)C)c1,Potency,[1],inactive
same,outcome,[2],inactive
same,Potency,[5],inactive
CCCC(CCC)C(=O)OC1CC2CCC(C1)[N+]2(C)C (centres undefined),Potency,[1],inactive
same,outcome,[2],inactive
